# Reference: PubChem BioAssay (NCI)
# Compounds without any hit were thinned out: in the full panel of roughly 83,000, 20% have a hit.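 Method: cells in 96-well plates; compound added at one concentration; 48 h incubation; percent growth measured; values under 10 scored active.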 Unmarked numbers belong to inactive results. Activity calls are given as the source filed them.
# Legend:
# Assay in all cases: NCI-60 one-dose screen, 48 h (100 = growth as untreated, 0 = no growth, -100 = all killed)
# Conditions in all cases: 10 µM unless noted
# [1] = system: DU-145 prostate
# [2] = system: K-562 leukemia
# [3] = system: MALME-3M melanoma
# [4] = system: MDA-MB-231 breast
# [5] = system: RXF 393 renal
# [6] = system: SF-268 CNS
# [7] = system: SF-295 CNS
# [8] = system: SF-539 CNS
# [9] = system: UACC-257 melanoma
# [10] = system: M14 melanoma
Compound,growth [1],growth [2],growth [3],growth [4],growth [5],growth [6],growth [7],growth [8],growth [9],growth [10]
C/C(=N/Nc1nc2ccccc2n1C)c1ccccn1,16.2%,5.81% (active),11.6%,28.8%,-12.5% (active),10.7%,8.08% (active),0.5% (active),-29.2% (active),-4.55% (active)
CCCCCCC/C=C/[C@H]1O[C@]23C(=O)C[C@@]4(C[C@@H](OC5OC(CO)C(O)C(O)C5O)C[C@@H]4[C@H]2C=C1C)OC3=O (stereo not given in full),39.8%,9.99% (active),7.25% (active),5.73% (active),-43.7% (active),48.3%,58.5%,-14.3% (active),29%,-12.2% (active)
COc1ccc(-c2cc(-c3nnc(SCC(=O)Nc4ccc(/C(C)=N\O)cc4)o3)c3ccccc3n2)cc1,109%,96.5%,97.8%,114%,106%,101%,105%,111%,101%,115%
C=C(C)[C@@H]1CC[C@]2(C(=O)O)CC[C@]3(C)[C@H](CC[C@@H]4[C@@]5(C)C[C@@H](CC#Cc6ccccc6)C(=O)C(C)(C)[C@@H]5CC[C@]43C)[C@@H]12,37.3%,16.9%,38.1%,55.3%,71.5%,50%,34.8%,49.1%,60.5%,36.5%
CC(/C=C/c1ccccc1)=N/NC(=O)c1ccncc1,112%,100%,89.5%,105%,113%,102%,109%,105%,89.8%,101%
COc1ccc(-c2nnc(N3CCN(C(=O)CN4CCN(c5ccccc5)CC4)CC3)nc2-c2ccc(OC)cc2)cc1,57.8%,4.73% (active),34.2%,65.1%,-9.53% (active),52.8%,-23% (active),46.6%,31.2%,49%
COc1ccc(-n2cc(COc3ccc4c5ccnc(C)c5n(CC(C)C)c4c3)nn2)cc1,88.3%,27.3%,71.2%,73.1%,57.5%,79%,60.6%,82.6%,52.7%,71.5%
COc1cc2c(Nc3ccc(NC(=O)Nc4ccc(Cl)c(C(F)(F)F)c4)c(Cl)c3)ncnc2cc1OCCCN1CCN(C)CC1,2.84% (active),-61% (active),-50.8% (active),-60.2% (active),-40.5% (active),20.2%,-67.3% (active),-77.9% (active),54.6%,0.0561% (active)
C=C1C(=O)O[C@H]2[C@H]1CC/C(C=Nc1c(N)cc(F)cc1Br)=C\CC[C@@]1(C)O[C@@H]21,55.2%,20.3%,99.5%,65.1%,66.3%,83.1%,99.7%,86.9%,81.9%,66.2%
C=C(C)[C@@H]1CC[C@]2(C(=O)N=C=S)CC[C@]3(C)[C@H](CC[C@@H]4[C@@]5(C)CCC(=O)C(C)(C)[C@@H]5CC[C@]43C)[C@@H]12,33.5%,18.8%,40.7%,18%,50.6%,36.5%,36%,31.8%,54.7%,39.3%
O=c1[nH]c2ccccc2cc1-c1nc2ccncc2[nH]1,78.8%,79.1%,113%,98.3%,72.5%,96.6%,78.1%,79.1%,111%,87.3%
Cc1cccc(C)c1NCc1nnc(-c2ccc(O)cc2)o1,110%,126%,101%,103%,108%,101%,96.5%,97.8%,111%,98.5%
COc1ccc(NC(=O)c2sc3nc(C)c(C(C)=O)cc3c2N)cc1,102%,86.2%,115%,102%,105%,102%,97.7%,87.8%,88.7%,100%
COc1ccc2oc(=O)cc(-c3nc4ccc(N)cc4[nH]3)c2c1,97.5%,119%,121%,74.2%,95.1%,87.5%,90.2%,82.3%,132%,114%
